Source: PubChem BioAssay (National Center for Advancing Translational Sciences (NCATS))
Six1-Eya2 inh – inhibitors of human Six1/Eya2 interaction; AlphaScreen GST-Six1/His-Eya2 binding, biochemical; active compounds read low; activity change, % (test concentration not listed); 360,000 tested, 0.56% active; AID 651725; in the data active = activity change below about -65%; inconclusive = mostly about -30% to -63%; also: % is scaled to controls: 0 for no effect and ±100 for the full control effect
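AlphaScreen luminescence read after one hour at 37 °C in darkness. Pin-transferred compounds met GST-Six1 and His-Eya2 protein (5X stock 250 nM/500 nM) plus glutathione donor and Ni-chelate acceptor beads (5X, 50 ug/mL).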
BAZ2B block – BAZ2B (human) inhibition | AID 504333 | 360,000 tested, 4.4% active | Q9UIF8 | AlphaScreen BAZ2B-H3K14Ac peptide displacement | Potency, µM (series often up to 114 µM), for the others: at the highest dose activity change, negative = inhibition, most hits filed as inhibitors; also: potency is read from the fitted curve at half-maximal effect; % is scaled to controls: 0 for no effect and ±100 for the full control effect; nearly all actives have a fitted effect of over 60% in size
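BAZ2B 50 nM plus b-H3(5-23)K14Ac 50 nM, PBS pH 7.4/0.01% Tween-20, 30 min RT; compound added (max 110 uM), 30 min RT; streptavidin donor/Ni-chelate acceptor beads 10 ug/mL final, 20 min dark; AlphaScreen read.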
CtBP-E1A inh – inhibitors of CtBP/E1A interaction; AlphaScreen GST-E1A/His-CtBP binding, 1536-well; active compounds read low; activity change, % (no concentration beside the values); 340,000 tested, 0.49% active; AID 651724; in the data active = activity change below about -65%; inconclusive = mostly about -30% to -63%; also: % is scaled to controls: 0 for no effect and ±100 for the full control effect
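In 5 uL wells, 23 nL compound meets equimolar GST-E1A and His-CtBP (5X stock 125 nM each) for 2 h, 37 °C. Beads (5X, 50 ug/mL) then 1 h, 37 °C, dark.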
HP1b binding inh – inhibitors of HP1-beta chromodomain binding to methylated histone tails. AID 540317. Potency, µM (doses to about 114 µM), for the others: at the top dose activity change, negative = inhibition, actives largely listed as inhibitors. P83916. 390,000 tested, 0.56% active. AlphaScreen HP1-beta / biotin-H3K9me3 peptide binding; also: potency is read from the fitted curve at half-maximal effect; nearly all actives have a fitted effect of over 70% in size
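Compound inhibition of the preformed complex between 50 nM HP1-beta and 50 nM biotinylated H3K9me3 peptide was read by AlphaScreen. Buffer was PBS pH 7.4 with 0.01% Tween-20. Incubations ran 30 min at room temperature, with 10 ug/mL donor/acceptor beads.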
JMJD2A Tudor inh – JMJD2A Tudor domain (human) inhibition; O75164; 390,000 tested, 4.4% active; AlphaScreen JMJD2A-Tudor / H3K4me3 peptide binding; Potency, µM (highest dose often 114 µM), inactives show at the top dose activity change, negative = inhibition, most hits filed as inhibitors; also: potency is read from the fitted curve at half-maximal effect; % is scaled to controls: 0 for no effect and ±100 for the full control effect; nearly all actives have a fitted effect of over 50% in size
Target sequence (O75164 whole entry, looked up, the tested form may be a part): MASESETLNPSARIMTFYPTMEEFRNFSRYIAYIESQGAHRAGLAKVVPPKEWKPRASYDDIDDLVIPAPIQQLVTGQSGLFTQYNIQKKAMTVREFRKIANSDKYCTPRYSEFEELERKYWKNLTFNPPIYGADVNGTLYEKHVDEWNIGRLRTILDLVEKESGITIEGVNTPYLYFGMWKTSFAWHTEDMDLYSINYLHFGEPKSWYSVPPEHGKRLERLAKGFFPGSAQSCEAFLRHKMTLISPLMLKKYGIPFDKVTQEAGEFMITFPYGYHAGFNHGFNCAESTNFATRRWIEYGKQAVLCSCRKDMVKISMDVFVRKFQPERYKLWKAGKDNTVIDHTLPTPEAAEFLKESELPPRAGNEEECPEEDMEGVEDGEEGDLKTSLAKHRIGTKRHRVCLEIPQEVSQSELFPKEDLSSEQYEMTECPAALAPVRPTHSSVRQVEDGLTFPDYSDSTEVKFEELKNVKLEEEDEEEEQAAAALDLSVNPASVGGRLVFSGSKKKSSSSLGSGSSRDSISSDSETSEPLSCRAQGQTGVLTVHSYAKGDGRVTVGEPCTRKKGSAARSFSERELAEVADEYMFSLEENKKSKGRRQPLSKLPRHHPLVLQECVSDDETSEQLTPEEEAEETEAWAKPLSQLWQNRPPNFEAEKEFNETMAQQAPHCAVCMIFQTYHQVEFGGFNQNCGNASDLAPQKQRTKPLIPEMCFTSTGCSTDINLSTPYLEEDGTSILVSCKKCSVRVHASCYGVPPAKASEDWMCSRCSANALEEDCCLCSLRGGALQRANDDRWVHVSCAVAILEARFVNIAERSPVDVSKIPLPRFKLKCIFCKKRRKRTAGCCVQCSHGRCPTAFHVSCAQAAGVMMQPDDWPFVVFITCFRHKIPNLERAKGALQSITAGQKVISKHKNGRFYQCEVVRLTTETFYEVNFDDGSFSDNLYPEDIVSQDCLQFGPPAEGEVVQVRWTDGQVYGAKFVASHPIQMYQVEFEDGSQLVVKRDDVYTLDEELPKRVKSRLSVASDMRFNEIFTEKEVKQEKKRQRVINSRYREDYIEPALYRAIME
G9a block – blocks human histone lysine methyltransferase G9a. Q96KQ7. 350,000 tested, 8.8% active. AID 504332. G9a H3K9 monomethylation, AlphaScreen, 2 h. Potency, µM (series often up to 102 µM), inactives show top-dose activity, negative = inhibition, hits mostly inhibitors; also: potency is read from the fitted curve at half-maximal effect; % is scaled to controls: 0 for no effect and ±100 for the full control effect; nearly all actives have a fitted effect of over 75% in size
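Quantitative HTS format: methyltransferase activity on a biotin-tagged H3K9 peptide is measured by AlphaScreen, using a rabbit anti-monomethyl-H3K9 antibody with streptavidin donor and anti-IgG acceptor beads. Final levels are 20 nM enzyme, 500 nM peptide, 20 uM SAM; 2 h RT.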
The depositor's hits bear a star; ? = inconclusive; nt = no result given; [ ] = dose if it differs, or a comment. Hits are enriched below; roughly 10% of the tested compounds scored in any of these assays. Unless noted, calls follow the shape of the dose curve; as a rule, active = well fitted inhibition curve with a large enough effect; inconclusive = small, poorly fitted or top-dose-only effect; inactive = no such curve, though single readings can be large or run the other way.

SMILES	Six1-Eya2 inh	BAZ2B block	CtBP-E1A inh	HP1b binding inh	JMJD2A Tudor inh	G9a block
O=C(O)CCN1CCc2ccccc2C1c1cccs1 (stereo not drawn)	8.2	-38.0%	0.4	36.3%	2.7%	50.1µM*
O=[N+]([O-])c1ccc(Cl)c(S(=O)(=O)Nc2ccc(-c3ccc(N4CCCC4)nn3)cc2)c1	-24.2	-8.2%	-3.4	0.1%	-34.2%	50.1µM*
COc1ccc(CCNC(=O)CNCC2CCCO2)cc1OC (stereo not drawn)	3.7	?	12.2	?	3.55µM*	8.91µM*
Cc1cc(C)c(OCC(=O)Nc2ccc(S(=O)(=O)N3CCCC3)cc2)c(C)c1	30.6	9.2%	5.3	29.8%	-13.8%	50.1µM*
O=C(c1ccc(CNS(=O)(=O)c2ccc(F)cc2)cc1)N1CCCCCC1	-0.1	nt	1.3	nt	nt	nt
CN1C2C=C3C(C#N)=C(N)C(C#N)(C#N)[C@H](c4c(F)cccc4F)[C@H]3C1CC2 (stereo partly drawn)	-21.6	?	7.8	30.3%	-22.1%	50.1µM*
COc1ccc(N2CCN(C(=O)c3oc4ccccc4c3NC(=O)Cc3cccc(OC)c3)CC2)cc1	?	?	?	-21.1%	15.8µM*	39.8µM*
Cc1cc(C)c(S(=O)(=O)NCc2cccnc2)c(C)c1	1.4	-0.1%	9.5	21.3%	-10.7%	?
O=C(CSC1=NNC(c2ccccn2)S1)Nc1ccc(C(F)(F)F)cc1 (stereo not drawn)	-90.7*	56.2µM*	-95.2*	14.7%	39.8µM*	12.5%
O=C(CSCC(=O)N1CCCc2ccccc21)Nc1nc(-c2ccccc2)cs1	-4.0	-2.7%	-10.7	26.6%	-23.6%	-12.1%
COc1ccc(C(=O)C2CCCN(C(=O)c3ccc(CSC)o3)C2)cc1F (stereo not drawn)	-21.8	-33.0%	-2.7	10.4%	-31.5%	31.6µM*
COc1cc(/C=C2\SC(=S)N(CCC(=O)Nc3ccccn3)C2=O)cc(OC)c1OC	-17.8	-20.4%	-3.1	-20.1%	-21.5%[57.1 µM]	7.94µM*
COc1ccc(/C=c2\sc3nc(-c4ccccc4OC)nn3c2=O)c(OC)c1	4.3	-18.1%	-4.0	3.1%	89.1µM*	-6.4%[12.7 µM]
CCc1ccc(C2C(C#N)=C(N)SC(N)=C2C#N)cc1	-5.5	?	0.4	3.8%	?	8.91µM*
Cc1ccc(NC(=O)CN(C)C(=O)CSc2nnnn2C)cc1	2.5	1.6%	0.0	20.4%	-16.8%	nt
Cc1cc(=O)[nH]c2c1c(C)nn2-c1ccccc1	-0.9	-0.4%	-4.7	10.2%	-9.5%	-10.9%[59 µM]
O=C(NCCc1ccccc1)c1ccc2c(c1)N(Cc1c(F)cccc1Cl)C(=O)CS2	nt	1.1%	nt	24.2%	-12.3%	-11.5%[59 µM]
CCN1C(=O)c2ccc(C(=O)Nc3ccc(O)cc3C)cc2C1=O	-9.4	?	-20.9	41.7%	-5.3%	nt
COc1cc(CN2CCN(Cc3ccco3)CC2)cc(OC)c1	5.7	25.1µM*	5.5	?	0.794µM*	8.91µM*
CN(CC(=O)Nc1cccc(F)c1)C(=O)c1ccc(-c2ccc(Cl)cc2)o1	-10.2	?	-0.4	5.6%	?	35.5µM*
Cc1ccc(C(=O)Nc2ccc(O)cc2C(=O)O)cc1C	?	79.4µM*	-9.3	3.3%	?	?
CCc1ccc(-c2[nH]c3c(c2-c2c(-n4cccc4)n(C)c(=O)[nH]c2=O)c(=O)[nH]c(=O)n3C)cc1	nt	-23.5%	nt	49.8%	0.3%	2.7%[59 µM]
O=C1C2CCCN2C(c2ccco2)N1c1ccc(F)cc1 (stereo not drawn)	5.7	nt	-12.0	26.0%	3.4%	-29.7%
CCNc1oc(COc2ccccc2F)nc1C#N	1.9	-27.7%	-5.1	27.4%	-14.4%	39.8µM*
CC(C)CCNC(=O)c1cc(-c2ccco2)nc2ccccc12	6.3	-5.6%	1.7	14.6%	-9.6%	30.9%[12.7 µM]
O=C(CSc1ccc2c(c1)OCCO2)NCc1ccco1	6.0	?	-9.0	24.0%	-16.7%	50.1µM*
Cc1oncc1C(=O)NC(C)C	4.3	4.1%	1.0	37.8%	6.1%	44.7µM*
